In PubChem BioAssay (NCI):
Compounds without any hit were thinned out: in the full panel of roughly 83,000, 20% have a hit.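 Cells were grown in 96-well plates and exposed to the test compound at a single concentration for 48 hours; results are reported as percent growth, with values below 10 considered active.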 A number with no mark means an inactive call. Activity calls are given as the source filed them.

Tests used:
Test in all cases: NCI-60 one-dose screen, 48 h (100 = growth as untreated, 0 = no growth, -100 = all killed)
Conditions in all cases: 10 µM
HCT-15 colon = test system: HCT-15 colon
HT29 colon = test system: HT29 colon
SNB-75 CNS = test system: SNB-75 CNS
SNB-19 CNS = test system: SNB-19 CNS
U251 CNS = test system: U251 CNS
PC-3 prostate = test system: PC-3 prostate
SK-MEL-5 melanoma = test system: SK-MEL-5 melanoma
UACC-62 melanoma = test system: UACC-62 melanoma
LOX IMVI melanoma = test system: LOX IMVI melanoma
SK-MEL-28 melanoma = test system: SK-MEL-28 melanoma
SK-MEL-2 melanoma = test system: SK-MEL-2 melanoma
SN12C renal = test system: SN12C renal
UO-31 renal = test system: UO-31 renal
TK-10 renal = test system: TK-10 renal
ACHN renal = test system: ACHN renal
CAKI-1 renal = test system: CAKI-1 renal
A498 renal = test system: A498 renal
CCRF-CEM leukemia = test system: CCRF-CEM leukemia
MOLT-4 leukemia = test system: MOLT-4 leukemia

| SMILES | growth (HCT-15 colon) | growth (HT29 colon) | growth (SNB-75 CNS) | growth (SNB-19 CNS) | growth (U251 CNS) | growth (PC-3 prostate) | growth (SK-MEL-5 melanoma) | growth (UACC-62 melanoma) | growth (LOX IMVI melanoma) | growth (SK-MEL-28 melanoma) | growth (SK-MEL-2 melanoma) | growth (SN12C renal) | growth (UO-31 renal) | growth (TK-10 renal) | growth (ACHN renal) | growth (CAKI-1 renal) | growth (A498 renal) | growth (CCRF-CEM leukemia) | growth (MOLT-4 leukemia) |
| --- | --- | --- | --- | --- | --- | --- | --- | --- | --- | --- | --- | --- | --- | --- | --- | --- | --- | --- | --- |
| Cc1ccc(-c2cc(C(=O)Nc3ccc(S(=O)(=O)N4CCCCC4)cc3)[nH]n2)c(O)c1 | 23.5% | 2.87% (active) | 81.6% | 69% | 39.3% | 51.8% | 24.8% | 36.2% | 54.3% | 78.7% | 80% | 53.3% | 56.2% | 61.6% | 66.5% | 67.3% | 63.3% | 45.5% | 38.7% |
| CCC(O)c1ccc(Br)cc1NC(=O)c1cccc(Cl)c1 (stereo not given) | 28.5% | 83.7% | 38.8% | 21.2% | 11.7% | 34.2% | 10.7% | -27.5% (active) | 0.289% (active) | 29.3% | 34% | 18.7% | -11.6% (active) | 41.9% | 15.6% | 7.99% (active) | 25.3% | 6.46% (active) | 10.1% |
| O=C/C=C/c1ccc([N+](=O)[O-])cc1Cl | 98% | 97.4% | 101% | 105% | 100% | 86.6% | 100% | 96.5% | 47.8% | 102% | 94.2% | 97.5% | 74.5% | 139% | 115% | 107% | 117% | 42.6% | 86.6% |
| N#Cc1cnc2ccc(NCc3cnc[nH]3)cc2c1Nc1ccc(F)c(Cl)c1 | 88.4% | 82% | 86.4% | 76.8% | 58.8% | 70.1% | 87.5% | 83% | 58.2% | 98% | 32.5% | 46.5% | 51.5% | 11.8% | 24.6% | 43.6% | 52.4% | 71.3% | 79.6% |
| Cc1nnc2c3nnc(-c4ccc(Cl)cc4)n3c3ccccc3n12 | 97.4% | 103% | 89.1% | 106% | 100% | 91.8% | 99.7% | 97.7% | 97.2% | 104% | 99.9% | 97.7% | 72.4% | 92% | 101% | 93.2% | 94.3% | 90.3% | 89.9% |
| O=C(Nc1ccc(CN2CCOCC2)cc1)c1ccc(-c2cc(Cl)ccc2Cl)o1 | 17% | 2.85% (active) | 48% | 54.7% | 32.4% | 41.4% | 37.1% | -56.1% (active) | 4.07% (active) | 41.4% | 55.5% | 63.4% | 25.4% | 49.4% | 41.8% | 43.5% | 87.1% | 38.6% | 42.9% |
| Fc1ccc(Nc2ccnc(N3CCN(c4ccnc5cc(Cl)ccc45)CC3)n2)cc1 | 38.4% | 22.3% | 74.2% | 65.7% | 47% | 23% | 26% | 45.3% | 49.8% | 81% | 60.3% | 49% | 7.09% (active) | 30.5% | 38.7% | 41.9% | 22.7% | 40.1% | 13% |
| Cc1ncc([N+](=O)[O-])n1CCOc1ccc(C(=O)/C=C/c2ccc(C(F)(F)F)cc2)cc1 | 38.1% | 29.7% | 60.1% | 69.7% | 51.7% | 50.6% | 78.4% | 67.5% | 57.3% | 88.2% | 81% | 77.9% | 40.6% | 72.4% | 80.7% | 81.3% | 74.5% | 27.5% | 28.3% |
| CC1=CC2OC34COC3CC(OC(=O)C(F)(F)F)C4(C)C2(C)CC1 (stereo not given) | 97.4% | 104% | 86% | 94.5% | 101% | 100% | 97.4% | 101% | 97.1% | 101% | 104% | 98.4% | 99.5% | 101% | 98.4% | 102% | 79.6% | 101% | 113% |
| Cc1ccc([P+](Cc2ccc([N+](=O)[O-])cc2)(c2ccc(C)cc2)c2ccc(C)cc2)cc1 | 96.7% | 23.1% | 30.9% | 57.6% | 39.6% | 38.7% | -12.4% (active) | -0.637% (active) | 32.4% | 28.4% | -21.6% (active) | 67.6% | 70.5% | 49.1% | 97.5% | 94.7% | 65.6% | 24.5% | 52.4% |
| CCc1ccc(-c2nnc(COc3ccc(-c4nc5ccc(C)cc5[nH]4)cc3OC)o2)cc1 | 21.9% | 48.9% | -50% (active) | 77.5% | 25.5% | 36.6% | 15.3% | 79.6% | 48.2% | 77.4% | 104% | 10.7% | 38.2% | 55.1% | -8.12% (active) | 30.3% | 84.1% | 6.98% (active) | 38.6% |
| CCCCC(=O)N(c1ccc(Nc2c3ccccc3nc3cc([N+](=O)[O-])ccc23)cc1)S(C)(=O)=O | 76.3% | 79% | 66.1% | 69.5% | 64.2% | 52% | 69% | 75.8% | 52.5% | 105% | 109% | 69.3% | 36.7% | 95.8% | 43.1% | 59.9% | 78.8% | 33.2% | 22.8% |
| COc1cc(CSc2nc3ccc(Cl)cc3c(=O)n2-c2ccccc2)cc(OC)c1OC | 52.5% | 67% | 75.8% | 80.6% | 88.6% | 73.2% | 81.3% | 64.1% | 79.3% | 103% | 77.5% | 76% | 47.8% | 97.7% | 78.9% | 73.9% | 81.7% | 95.1% | 69.8% |
| O=[N+]([O-])c1ccc(-c2nc(Cl)c3c(n2)CCCC3)o1 | 15.9% | 53.5% | 69.9% | 91.1% | 78.6% | 89.4% | 47.3% | 86.9% | 21.8% | 98.4% | 102% | 42.5% | 97.8% | 118% | 97.4% | -15.6% (active) | 84.3% | 86.8% | 92.8% |
| CCOC(=O)C1=C(Nc2ccc(OC)cc2)C(N)=NC1=N | 22% | 11.7% | 51.9% | 66.8% | 51.7% | 40.5% | 21.5% | 30.4% | 52% | 67.3% | 44.6% | 57% | 57.1% | 59.2% | 46.6% | 54.6% | 6.8% (active) | 15.8% | 26% |
